The source made the active and inactive calls.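 How the source made its calls: active means NF-kB reporter IC50 at most 10 µM, IL-8 IC50 within fivefold of it with bacterial filtrate but not with TNF-alpha; inactive means the rest.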
Biological target: Interleukin-8 (Homo sapiens) (UniProt P10145)
Assay: inhibitors of NFkB activation in CF airway cells, SAR follow-up, KKLEB cells, panel, IL8 HTRF, NFkB-GFP (AID 651592);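 further: immortalized cystic fibrosis airway epithelial KKLEB cells with an NF-kB GFP reporter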
Settings: PAF/TNFa-induced NFkB-GFP / IL8 HTRF, mean of runs

Sequence of Interleukin-8 (Homo sapiens) (P10145 whole entry, looked up): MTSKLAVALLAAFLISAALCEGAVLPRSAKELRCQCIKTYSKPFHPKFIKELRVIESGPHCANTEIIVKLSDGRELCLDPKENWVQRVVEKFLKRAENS

outcome, active:
CCOc1ccc(NCc2cc3c(-c4ccc(OC)c(OC)c4)nn(-c4ccccc4)c3[nH]c2=O)cc1
O=C(Nc1ccc(N2CCN(C(=O)c3ccccc3)CC2)cc1)c1cccc(Br)c1
O=C(Nc1ccc(N2CCN(C(=O)c3ccccc3F)CC2)cc1)c1ccncc1
O=C(Nc1ccc(N2CCN(C(=O)c3ccccc3)CC2)cc1)c1cc(Br)cc(Br)c1
Cc1ccc(CNCc2cc3c(C(C)(C)C)nn(-c4ccccc4)c3[nH]c2=O)cc1
O=C(Nc1ccc(N2CCN(C(=O)c3ccccc3)CC2)cc1)c1ccccc1
O=C(Nc1ccc(N2CCN(C(=O)c3ccccc3F)CC2)cc1)c1cccc(Br)c1
O=C(Nc1ccc(N2CCN(C(=O)c3ccc(F)cc3)CC2)cc1)c1ccccn1
O=C(Nc1ccc(N2CCN(C(=O)c3ccc(F)cc3)CC2)cc1)c1ccncc1
O=C(Nc1ccc(N2CCN(C(=O)c3ccccc3)CC2)cc1)c1ccncc1
O=C(Nc1ccc(N2CCN(C(=O)c3ccccc3Cl)CC2)cc1)c1cc(Br)cc(Br)c1
O=C(Nc1ccc(N2CCN(C(=O)c3ccccc3Cl)CC2)cc1)c1ccccn1
O=C(Nc1ccc(N2CCN(C(=O)c3ccccc3F)CC2)cc1)c1cccnc1
O=C(Nc1ccc(N2CCN(C(=O)c3ccc(F)cc3)CC2)cc1)c1cccnc1
O=C(Nc1ccc(N2CCN(C(=O)c3ccc(F)cc3)CC2)cc1)c1ccccc1
CCOc1ccc(NCc2cc3c(C(C)(C)C)nn(-c4ccc(Cl)cc4)c3[nH]c2=O)cc1
O=C(Nc1ccc(N2CCN(C(=O)c3ccccc3Cl)CC2)cc1)c1cccc(Br)c1
O=C(Nc1ccc(N2CCN(C(=O)c3ccc(F)cc3)CC2)cc1)c1cccc(Br)c1
O=C(Nc1ccc(N2CCN(C(=O)c3ccccc3)CC2)cc1)c1cccnc1
O=C(Nc1ccc(N2CCN(C(=O)c3ccc(F)cc3)CC2)cc1)c1cc(Br)cc(Br)c1
CCOc1ccc(NCc2cc3c(C(C)(C)C)nn(-c4ccccc4)c3[nH]c2=O)cc1
O=C(Nc1ccc(N2CCN(C(=O)c3ccccc3F)CC2)cc1)c1cc(Br)cc(Br)c1
Cc1ccc(NCc2cc3c(C(C)(C)C)nn(-c4ccccc4)c3[nH]c2=O)cc1
O=C(Nc1ccc(N2CCN(C(=O)c3ccccc3F)CC2)cc1)c1ccccc1
O=C(Nc1ccc(N2CCN(C(=O)c3ccccc3)CC2)cc1)c1ccccn1
O=C(Nc1ccc(N2CCN(C(=O)c3ccccc3Cl)CC2)cc1)c1cccnc1
O=C(Nc1ccc(N2CCN(C(=O)c3ccccc3F)CC2)cc1)c1ccccn1
O=C(Nc1ccc(N2CCN(C(=O)c3ccccc3Cl)CC2)cc1)c1ccncc1

outcome, inactive:
CCOc1ccc(NCc2cc3c(C)nn(-c4ccccc4)c3[nH]c2=O)cc1
CCOc1ccc(NCc2cc3c(-c4ccc(F)cc4)nn(-c4ccccc4)c3[nH]c2=O)cc1
O=C(Nc1ccc(N2CCN(C(=O)c3ccccc3Cl)CC2)cc1)c1cncc(Br)c1
O=C(Nc1ccc(N2CCN(C(=O)c3ccccc3)CC2)cc1)c1cncc(Br)c1
O=C(Nc1ccc(N2CCN(C(=O)c3ccc(F)cc3)CC2)cc1)c1cncc(Br)c1
O=C(Nc1ccc(N2CCN(C(=O)c3ccccc3Cl)CC2)cc1)c1ccccc1
